In PubChem BioAssay (Tox21) one finds Potency data, which are given here for 40 molecules.

Inconclusive results are not listed. Entries that show only a call come without a potency. The source made the active and inactive calls. Calls follow the shape of the dose curve; as a rule, active = well fitted curve in the direction sought with a large enough effect in the repeat runs; inconclusive = weak or mixed curves; inactive = no such curve, though single readings can be large; an effect the other way counts as inactive or inconclusive.

The first experiment is described as follows: A CellTox Green Cytotoxicity Assay to monitor cytotoxicity in HepG2 cells - 16 hour (AID 1224876). Also: nearly all actives have a fitted effect of over 45% in size. The conditions noted are these: CellTox Green fluorescence; series mostly up to 76.8 µM. Summed up:
(§1)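 Using 1536-well format, dye-containing HepG2 suspension was seeded, allowed 5 h at 37 C/5% CO2, dosed by pintool with compounds, positive and negative controls, and imaged for fluorescence across 40 h.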
For `COC(=O)C1=C(C)NC(C)=C(C(=O)O[C@@H]2CCCN(Cc3ccccc3)C2)[C@@H]1c1cccc([N+](=O)[O-])c1`, the Potency result is “inactive”.
The same measure, in the same setting: for `O=C(Cn1ccnc1[N+](=O)[O-])NCCO` the value was “inactive”.
Same read-out and setting: as for `Cc1ccccc1S`, the entry is “inactive”.
Regarding `CC[N+](CC)(CCNC(=O)C(=O)NCC[N+](CC)(CC)Cc1ccccc1Cl)Cc1ccccc1Cl`, the Potency entry is “inactive”.
For the molecule `C=C1CCC2CC1C2(C)C` (configuration not stated), the Potency entry was “inactive”.
The same measure, in the same setting: for `CCCCCCC(C)(C)C(=O)O` the value was “inactive”; for `Cc1ccc(C(C)(C)O)cc1`, “inactive”.
Still for that read-out and setting: for `CCCCCC#CC(=O)OC` the value was “inactive”.
The same measure, in the same setting: for `CCCCCCCC/C=C\CCCCCCCCO` the value was “inactive”.

Another experiment is described as follows: qHTS RealTime-Glo MT Cell Viability Assay in HepG2 cells - 32 hour (AID 1224877). Also: nearly all actives have a fitted effect of over 55% in size. Also: potency is read from the fitted curve at half-maximal effect. To be noted: RealTime-Glo luminescence; series mostly up to 76.8 µM. Summed up:
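HepG2 cells (600/well) were dispensed with RealTime-Glo reagents, incubated 5 h at 37 °C, then treated with compounds in DMSO for up to 40 h. Nonlytic NanoLuc luminescence reflecting viable cells was read at each stated time point.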
Take `O=C(O)C[C@H](NC(=O)OCc1ccccc1)C(=O)O`: the Potency result is “inactive”.
Still for that read-out and setting: for `CCCCCCCCCI` the value was 35.3 µM (active).
On to `O=C=Nc1ccc(Cl)c(Cl)c1`, for which the Potency result is “inactive”.
With `O=C1C(=O)c2ccccc2C(O)=C1C1CCC(c2ccc(Cl)cc2)CC1` (configuration not stated), the Potency entry was “inactive”.
For `C[C@@H](O)[C@H]1C(=O)N2C(C(=O)O)=C([C@H]3CCCO3)S[C@H]12`, the Potency entry was “inactive”.
The same measure, in the same setting: for `CN(C)CCN1C(=O)c2ccccc2N(C)c2ccccc21` the value was “inactive”.
Take `CC(C)C=O`: the Potency entry is “inactive”.
Still for that read-out and setting: for `CCC1(CO)COCOC1` the value was “inactive”.
On the same count and under the same terms, for `Cc1cscn1` the value was “inactive”.
The same measure, in the same setting: as for `C[C@H]1C[C@H](O)c2ccsc2S1(=O)=O`, the entry is “inactive”; as for `O=C(/C=C/c1ccccc1)OCCc1ccccc1`, “inactive”; as for `CC1(C)[C@H](C(=O)O)N2C(=O)C[C@H]2S1(=O)=O`, “inactive”.
With `CC=C(Cl)Cl`, the Potency entry is “inactive”.
As for `COC(=O)[C@H]1[C@H]2C[C@@H]3c4[nH]c5cc(OC)ccc5c4CCN3C[C@H]2C[C@@H](OC(=O)/C=C/c2ccc(O)c(OC)c2)[C@@H]1OC`, the Potency result was “inactive”.
Still for that read-out and setting: for `NCCNCCO` the value was “inactive”; for `CCCCC(CC)CN` (configuration not stated), “inactive”; for `CC(CN(C)C)C(C)(O)Cc1ccc(Cl)cc1` (configuration not stated), “inactive”.
Turning to `C[C@@]12CCC[C@H]1[C@@H]1CC[C@H]3C[C@@H](O)CC[C@]3(C)[C@H]1CC2`, the Potency entry was “inactive”.
Still for that read-out and setting: for `C[C@]1(Cn2ccnn2)[C@H](C(=O)O)N2C(=O)C[C@H]2S1(=O)=O` the value was “inactive”; for `O=C(O)c1ccc(OCCCOc2ccc(C(=O)O)cc2)cc1`, “inactive”; for `CC1(C)S[C@@H]2[C@H](NC(=O)C(c3ccccc3)S(=O)(=O)O)C(=O)N2[C@H]1C(=O)O` (some centres not stated), “inactive”.
The same measure, in the same setting: for `NC(=O)c1ccncc1` the value was “inactive”.
On the same count and under the same terms, for `CO[C@]1(NC(=O)CSC(F)F)C(=O)N2C(C(=O)O)=C(CSc3nnnn3CCO)CO[C@H]21` the value was “inactive”; for `CCCCN(CCN(CCCC)C(=O)N1CCOCC1)C(=O)N1CCOCC1`, “inactive”; for `O=C1CCCCCCCCCCOCCCCO1`, “inactive”.
In the case of `C=C(C)C(=O)OCCOCCOC(=O)C(=C)C`, the Potency result is “inactive”.
The same measure, in the same setting: for `CCCCCC[C@@H](O)C/C=C\CCCCCCCC(=O)OCC(O)CO` (some centres not stated) the value was “inactive”; for `Cc1c(C)c2c(c(C)c1OC(=O)CCC(=O)OCCO)CC[C@@](C)(CCC[C@H](C)CCC[C@H](C)CCCC(C)C)O2`, “inactive”; for `CC[N+](CC)(CCNC(=O)C(=O)NCC[N+](CC)(CC)Cc1ccccc1Cl)Cc1ccccc1Cl`, “inactive”.
Take `C=C1CCC2CC1C2(C)C` (configuration not stated): the Potency result was “inactive”.
Still for that read-out and setting: for `Cc1ccc(C(C)(C)O)cc1` the value was “inactive”.
As for `CCCCCC#CC(=O)OC`, the Potency result is “inactive”.
On the same count and under the same terms, for `CCCCCCCC/C=C\CCCCCCCCO` the value was “inactive”.

The next experiment in a line: A CellTox Green Cytotoxicity Assay to monitor cytotoxicity in HepG2 cells - 24 hour (AID 1224878). Also: nearly all actives have a fitted effect of over 45% in size. Also: potency is read from the fitted curve at half-maximal effect. To be noted: CellTox Green fluorescence; series mostly up to 76.8 µM. Summed up:
as §1
For the molecule `O=C(O)C[C@H](NC(=O)OCc1ccccc1)C(=O)O`, the Potency result is “inactive”.
Same read-out and setting: as for `CCCCCCCCCI`, the entry is “inactive”; as for `O=C=Nc1ccc(Cl)c(Cl)c1`, “inactive”.
On the same count and under the same terms, for `O=C1C(=O)c2ccccc2C(O)=C1C1CCC(c2ccc(Cl)cc2)CC1` (configuration not stated) the value was “inactive”; for `C[C@@H](O)[C@H]1C(=O)N2C(C(=O)O)=C([C@H]3CCCO3)S[C@H]12`, “inactive”.
As for `c1ccc(C[n+]2cccc3ccccc32)cc1`, the Potency result was “inactive”.
Still for that read-out and setting: for `CN(C)CCN1C(=O)c2ccccc2N(C)c2ccccc21` the value was “inactive”; for `CC(C)C=O`, “inactive”.
As to `CCC1(CO)COCOC1`, the Potency result was “inactive”.
Same read-out and setting: as for `Cc1cscn1`, the entry is “inactive”.
On to `C[C@H]1C[C@H](O)c2ccsc2S1(=O)=O`, for which the Potency entry is “inactive”.
The same measure, in the same setting: for `O=C(/C=C/c1ccccc1)OCCc1ccccc1` the value was “inactive”.
Same read-out and setting: as for `CC1(C)[C@H](C(=O)O)N2C(=O)C[C@H]2S1(=O)=O`, the entry is “inactive”; as for `CC=C(Cl)Cl`, “inactive”.
Same read-out and setting: for `COC(=O)[C@H]1[C@H]2C[C@@H]3c4[nH]c5cc(OC)ccc5c4CCN3C[C@H]2C[C@@H](OC(=O)/C=C/c2ccc(O)c(OC)c2)[C@@H]1OC` the value was 26.8 µM (active).
`NCCNCCO`: the Potency entry is “inactive”.
As to `N#CCc1ccc(Cl)cc1Cl`, the Potency entry is “inactive”.
With `CCCCC(CC)CN` (configuration not stated), the Potency entry is “inactive”.
Still for that read-out and setting: for `CC(CN(C)C)C(C)(O)Cc1ccc(Cl)cc1` (configuration not stated) the value was “inactive”; for `C[C@@]12CCC[C@H]1[C@@H]1CC[C@H]3C[C@@H](O)CC[C@]3(C)[C@H]1CC2`, “inactive”.
The same measure, in the same setting: for `C[C@]1(Cn2ccnn2)[C@H](C(=O)O)N2C(=O)C[C@H]2S1(=O)=O` the value was “inactive”; for `Cc1ccccc1N=C(N)Nc1ccccc1C`, “inactive”.
On the same count and under the same terms, for `O=C(O)c1ccc(OCCCOc2ccc(C(=O)O)cc2)cc1` the value was “inactive”; for `CC1(C)S[C@@H]2[C@H](NC(=O)C(c3ccccc3)S(=O)(=O)O)C(=O)N2[C@H]1C(=O)O` (some centres not stated), “inactive”.
With `NC(=O)c1ccncc1`, the Potency result was “inactive”.
Same read-out and setting: as for `CO[C@]1(NC(=O)CSC(F)F)C(=O)N2C(C(=O)O)=C(CSc3nnnn3CCO)CO[C@H]21`, the entry is “inactive”.
With `CCCCN(CCN(CCCC)C(=O)N1CCOCC1)C(=O)N1CCOCC1`, the Potency result was “inactive”.
On the same count and under the same terms, as for `O=C1CCCCCCCCCCOCCCCO1`, the entry is “inactive”; as for `C=C(C)C(=O)OCCOCCOC(=O)C(=C)C`, “inactive”.
On the same count and under the same terms, as for `COC(=O)C1=C(C)NC(C)=C(C(=O)O[C@@H]2CCCN(Cc3ccccc3)C2)[C@@H]1c1cccc([N+](=O)[O-])c1`, the entry is “inactive”.
The same measure, in the same setting: as for `CCCCCC[C@@H](O)C/C=C\CCCCCCCC(=O)OCC(O)CO` (some centres not stated), the entry is “inactive”; as for `Cc1c(C)c2c(c(C)c1OC(=O)CCC(=O)OCCO)CC[C@@](C)(CCC[C@H](C)CCC[C@H](C)CCCC(C)C)O2`, “inactive”; as for `O=C(Cn1ccnc1[N+](=O)[O-])NCCO`, “inactive”.
Turning to `Cc1ccccc1S`, the Potency result was “inactive”.
Still for that read-out and setting: for `CC[N+](CC)(CCNC(=O)C(=O)NCC[N+](CC)(CC)Cc1ccccc1Cl)Cc1ccccc1Cl` the value was “inactive”; for `C=C1CCC2CC1C2(C)C` (configuration not stated), “inactive”; for `CCCCCCC(C)(C)C(=O)O`, “inactive”.
Same read-out and setting: for `Cc1ccc(C(C)(C)O)cc1` the value was “inactive”; for `CCCCCC#CC(=O)OC`, “inactive”.
Still for that read-out and setting: for `CCCCCCCC/C=C\CCCCCCCCO` the value was “inactive”.
